Results taken from PubChem BioAssay (Tox21).
Results filed as inconclusive are left out. The source made the active and inactive calls. Calls follow the shape of the dose curve; as a rule, active = well fitted curve in the direction sought with a large enough effect in the repeat runs; inconclusive = weak or mixed curves; inactive = no such curve, though single readings can be large; an effect the other way counts as inactive or inconclusive. Positions of bridges follow the written chain, without caps; N, C: chain ends. Non-standard residues stand in square brackets, D forms with d. Residues, ends and D or L forms follow the SMILES beside them. hArg = N=C(N)NCCCC[C@H](N)C(=O)O; Mpa = O=C(O)CCS

Legend:
[1] = A CellTox Green Cytotoxicity Assay to monitor cytotoxicity in HEK293 cells - 0 hour (AID 1224869); also: nearly all actives have a fitted effect of over 50% in size
Procedure, shortened: (§1)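 Fluorescence intensity, read at 0, 8, 16, 24, 32 and 40 h of compound treatment, reflected dye binding to DNA of dead HEK293 cells; compounds (23 nL, DMSO) were added 5 h after plating cells with reagent.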

[2] = qHTS RealTime-Glo MT Cell Viability Assay in HepG2 cells - 40 hour (AID 1224870); also: nearly all actives have a fitted effect of over 50% in size
Procedure, shortened: (§2)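 HepG2 cells (600/well) mixed with RealTime-Glo MT reagent, settled 5 h at 37 C/5% CO2 before compound addition. Nonlytic NanoLuc luminescence from viable-cell prosubstrate reduction read repeatedly during 40 h treatment at 37 C.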

[3] = A CellTox Green Cytotoxicity Assay to monitor cytotoxicity in HEK293 cells - 40 hour (AID 1224871); also: nearly all actives have a fitted effect of over 45% in size
Procedure, shortened: as §1

[4] = qHTS RealTime-Glo MT Cell Viability Assay in HepG2 cells - 8 hour (AID 1224873); also: nearly all actives have a fitted effect of over 55% in size
Procedure, shortened: as §2

[5] = A CellTox Green Cytotoxicity Assay to monitor cytotoxicity in HEK293 cells - 24 hour (AID 1224875); also: series mostly up to about 77 µM; nearly all actives have a fitted effect of over 45% in size
Procedure, shortened: as §1

[6] = qHTS RealTime-Glo MT Cell Viability Assay in HEK293 cells - 32 hour (AID 1224868); also: top concentration of the series differs between compounds; nearly all actives have a fitted effect of over 50% in size
Procedure, shortened: (§3)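 HEK293 cells seeded with NanoLuc/prosubstrate reagent, rested 5 h at 37 C, then dosed and kept at 37 C up to 40 h. Nonlytic real-time luminescence from viable cells read at 0, 8, 16, 24, 32 and 40 h.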

[7] = qHTS RealTime-Glo MT Cell Viability Assay in HEK293 cells - 16 hour (AID 1224872); also: top concentration of the series differs between compounds; nearly all actives have a fitted effect of over 50% in size
Procedure, shortened: as §3

[8] = qHTS RealTime-Glo MT Cell Viability Assay in HEK293 cells - 40 hour (AID 1224874); conditions: RealTime-Glo luminescence; max response: active compounds read low; also: nearly all actives have a fitted effect of over 50% in size
Procedure, shortened: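 Viable HEK293 cells reduce a cell-permeant prosubstrate; the product diffuses out and is consumed by NanoLuc in the medium to give light. Compounds went in after a 5 h incubation and plates were read over the treatment course.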
% is scaled to controls: 0 for no effect and ±100 for the full control effect.

C=CCSSCCC
inactive: Potency [1] | outcome [2] | Potency [3] | outcome [4] | Potency [5]

Cc1ccc(N)cc1S(=O)(=O)O
inactive: Potency [6] | Potency [1] | outcome [2] | Potency [3] | Potency [7] | outcome [4] | max response [8] 7.16% | Potency [5]

O=C=NCC1CCCC(CN=C=O)C1 (centres undefined)
inactive: Potency [6] | Potency [1] | outcome [2] | Potency [3] | Potency [7] | outcome [4] | max response [8] 1.36% | Potency [5]

Cc1c(NC(=O)c2cccnc2)c(=O)n(-c2ccccc2)n1C
inactive: Potency [6] | Potency [1] | Potency [3] | Potency [7] | outcome [4] | max response [8] 2.99% | Potency [5]

COC(=O)/C=C\C(=O)O
inactive: Potency [6] | Potency [1] | outcome [2] | Potency [3] | Potency [7] | outcome [4] | max response [8] 0.0191% | Potency [5]

c1ccc(B(c2ccccc2)c2ccccc2)cc1
inactive: Potency [1] | outcome [2] | Potency [3] | outcome [4] | Potency [5]

CC(=O)CCc1ccc(OC(C)=O)cc1
inactive: Potency [6] | Potency [1] | Potency [3] | Potency [7] | outcome [4] | max response [8] 2.75% | Potency [5]

CC(C)Cn1cnc2c1c(=O)n(C)c(=O)n2C
inactive: Potency [6] | Potency [1] | Potency [3] | Potency [7] | outcome [4] | max response [8] 2.8% | Potency [5]

N[C@@H](CSCCCO)C(=O)O
inactive: activity change, negative = cytotoxic [6] 3.39% [at 15.8 µM] | cytotoxicity [1] -3.9% [at 15.8 µM] | cytotoxicity increase [3] -5.88% [at 15.8 µM] | activity change, negative = cytotoxicity [7] 2.66% [at 15.8 µM] | viability change, negative = cytotoxic [4] 1.95% [at 15.8 µM] | max response [8] 2.4% | activity change [5] 1.71% [at 15.8 µM, active compounds read high]

CC1(C)Oc2ccc(C#N)cc2[C@@H](N2CCCC2=O)[C@@H]1O
inactive: Potency [6] | Potency [1] | outcome [2] | Potency [3] | Potency [7] | outcome [4] | max response [8] 2.51% | Potency [5]

NCc1ccc(S(N)(=O)=O)cc1
inactive: Potency [6] | Potency [1] | outcome [2] | Potency [3] | Potency [7] | outcome [4] | max response [8] 4.4% | Potency [5]

OC1(c2ccc(Cl)cc2)CCNCC1
inactive: Potency [6] | Potency [1] | outcome [2] | Potency [3] | outcome [4] | max response [8] 3.5% | Potency [5]

Cc1ccc(C(=O)O)cc1[N+](=O)[O-]
inactive: Potency [6] | Potency [1] | outcome [2] | Potency [3] | Potency [7] | outcome [4] | max response [8] 6.44% | Potency [5]

CC(C)CCOC(=O)c1ccccc1
inactive: Potency [6] | Potency [1] | outcome [2] | Potency [3] | Potency [7] | outcome [4] | max response [8] -0.72%

C=Cc1ccc(C(C)(C)C)cc1
inactive: Potency [6] | Potency [1] | outcome [2] | Potency [3] | Potency [7] | outcome [4] | max response [8] -0.639% | Potency [5]

OC[C@H]1O[C@@H](O[C@@H]2[C@@H](CO)O[C@](O)(CO)[C@H]2O)[C@H](O)[C@@H](O)[C@H]1O
inactive: Potency [6] | Potency [1] | Potency [3] | Potency [7] | outcome [4] | max response [8] 1.5% | Potency [5]

C=CC(=O)OCC1CCCO1 (centres undefined)
inactive: Potency [6] | Potency [1] | Potency [3] | Potency [7] | outcome [4] | max response [8] 0.647% | Potency [5]

CCC(=O)Oc1ccc2c(c1)CC[C@@H]1[C@@H]2CC[C@@]2(C)[C@H]1C[C@@H](OC(=O)CC)[C@@H]2OC(=O)CC
inactive: Potency [6] | Potency [1] | Potency [3] | Potency [7] | outcome [4] | max response [8] -0.818% | Potency [5]

CC(C)COC(=O)c1ccccc1
inactive: Potency [6] | Potency [1] | outcome [2] | Potency [3] | Potency [7] | outcome [4] | max response [8] 2.33% | Potency [5]

CC(=O)O[Si](C)(OC(C)=O)OC(C)=O
inactive: Potency [6] | Potency [1] | outcome [2] | Potency [3] | Potency [7] | outcome [4] | max response [8] 7.61% | Potency [5]

CCCCCCCCCCOC(C)=O
inactive: Potency [6] | Potency [1] | outcome [2] | Potency [3] | Potency [7] | outcome [4] | max response [8] 0.865% | Potency [5]

CCCCCCCCCOC(=O)c1ccccc1C(=O)OCCCCCCCCC
inactive: Potency [6] | Potency [1] | outcome [2] | Potency [3] | Potency [7] | outcome [4] | max response [8] 2.9% | Potency [5]

O=C1CCC(=O)N1Cl
inactive: Potency [6] | Potency [1] | outcome [2] | Potency [3] | Potency [7] | outcome [4] | max response [8] 7.58% | Potency [5]

NC(=O)[C@@H]1CSSCCC(=O)N[C@@H](CCCCN=C(N)N)C(=O)NCC(=O)N[C@@H](CC(=O)O)C(=O)N[C@@H](Cc2c[nH]c3ccccc23)C(=O)N2CCC[C@H]2C(=O)N1 ([Mpa][hArg]GDWPC-NH2; disulfide 1-7)
inactive: Potency [6] | Potency [1] | outcome [2] | Potency [3] | Potency [7] | outcome [4] | max response [8] 0% | Potency [5]

C=C(C)[C@@H]1CC=C(C)C(=O)C1
inactive: Potency [6] | Potency [1] | outcome [2] | Potency [3] | Potency [7] | outcome [4] | max response [8] -8.2% | Potency [5]

CC(C)NCC(O)c1ccc2ccccc2c1 (centres undefined)
inactive: Potency [6] | Potency [1] | outcome [2] | Potency [3] | Potency [7] | outcome [4] | max response [8] -5.31% | Potency [5]

CC1CC(=O)CC(C)(C)C1 (centres undefined)
inactive: Potency [6] | Potency [1] | outcome [2] | Potency [3] | Potency [7] | outcome [4] | max response [8] -1.21% | Potency [5]

CN(C)CC/C=C1/c2ccccc2COc2ccc(CC(=O)O)cc21
inactive: Potency [1] | Potency [3] | Potency [5]
